# Measurements reported in PubChem BioAssay AID2380 (Sanford-Burnham Center for Chemical Genomics, 2010).
# Hit rate of the full screen: of about 330,000 compounds, about 960 (0.29%) were called active.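 How the source made its calls: active means compounds whose signal lies at least 3.5 SD above the mean of all wells on their plate; inactive means the rest.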 Only a selection was taken, and actives are over-represented in it overall.
# Assay: small molecules increasing insulinoma cell replication – ATP luminescence, uHTS, primary screen (AID 2380);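 further: 0% = DMSO-treated cells in low-serum medium and 100% = 10% serum control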
# Conditions: MIN6 cells proliferation, ATPlite luminescence, 48 h; at 10 µM; active compounds read high; 100% = growth in 10% serum; cells starved in 0.2% serum
row,Structure (SMILES),proliferation
1,Cn1cc(-c2ccccc2)cc(C#N)c1=O,-2.8% (inactive)
2,O=C(O)c1cccc(S(=O)(=O)N2CC=C(c3ccccc3)CC2)c1,0.12% (inactive)
3,Cc1cccn2c(=O)c3cc(C(=O)NCCN4CCOCC4)c(=N)n(Cc4cccnc4)c3nc12,-6.51% (inactive)
4,O=c1[nH][nH]c(C(F)(F)F)c1C=NCc1ccccc1Cl,-0.46% (inactive)
5,Cc1nn(CC(=O)Nc2ccc(N(C)C)cc2)c(C)c1[N+](=O)[O-],3.2% (inactive)
6,Cc1ccc(-n2c(SCC(=O)N/N=C/C=C/c3ccccc3[N+](=O)[O-])nc3ccccc3c2=O)cc1,-2.84% (inactive)
7,NC(=O)c1nsc(C(=O)N(CCCN2CCOCC2)C(C(=O)NC2CCCCC2)c2ccc(Cl)cc2)c1N (stereo unspecified),0% (inactive)
8,Cc1ccc(OCC(=O)Nc2ccc(NC(=O)c3cccs3)cc2)c(C)c1,0% (inactive)
9,CCCCn1c(N)c(N(CC)C(=O)c2ccc(N(C)S(=O)(=O)c3ccc(C)cc3)cc2)c(=O)[nH]c1=O,-0.39% (inactive)
10,Cc1ccc(NC(=O)COC(=O)CNC(=O)c2ccc(Cl)cc2Cl)cc1S(=O)(=O)N1CCOCC1,-0.42% (inactive)
11,COc1ccc(/C=N/NC(=O)C2CC2)c(OC)c1OC,0.51% (inactive)
12,O=C(c1ccc2c(c1)N(Cc1ccc(F)cc1)C(=O)c1ccccc1S2(=O)=O)N1CCN(c2ccccn2)CC1,-0.68% (inactive)
13,S=C(Nc1cccc(Cl)c1)Nc1ccc2cn[nH]c2c1,0% (active)
14,CC(NC(=O)C1CCCN(S(=O)(=O)c2ccc(-n3cnnn3)cc2)C1)c1ccc(F)cc1 (stereo unspecified),-0.52% (inactive)
15,COc1ccc(S(=O)(=O)N2CCC(C(=O)NCc3ccco3)CC2)cc1C,-0.27% (inactive)
16,CCOc1ccccc1NC(=O)Nc1cc(OC)ccc1OC,7.28% (active)
17,CCC1(C)Cc2c(sc3nnn(CC(=O)Nc4ccc(Cl)cc4)c(=O)c23)CO1 (stereo unspecified),-4.3% (inactive)
18,CC(=O)c1ccc(S(=O)(=O)NCc2nnnn2-c2ccccc2)cc1,11.8% (active)
19,COc1ccc(/C=C2\CCCC3C2=NN(C(=O)c2scnc2C)C3c2ccc(OC)cc2)cc1 (stereo unspecified),-5.85% (inactive)
20,O=C(NNC(=S)NCc1ccccc1)c1ccc(OC(F)F)cc1,0% (active)
21,COCCNc1nc(-c2ccccc2)nc2c1oc1ccccc12,6.28% (active)

row,Structure (SMILES),proliferation
1,CCCC(NCC(=O)Nc1ccccc1C(=O)NC1CC1)c1ccccc1 (stereo unspecified),-0.98% (inactive)
2,Cc1cc(NC(=O)CSCC(=O)NC(C)c2ccccc2)no1 (stereo unspecified),-3.94% (inactive)
3,CC(C)C(=O)Nc1c2c(nn1-c1ccccc1)CSC2,0.9% (inactive)
4,COC(=O)C(C(=O)Nc1cccc(C)n1)C1CCCCCC1 (stereo unspecified),0% (inactive)
5,Cc1ccccc1CNC(=O)CCC(=O)N1Cc2ccccc2Oc2ncccc21,12.5% (active)
6,CCOC(=O)N1CCN(C(=O)c2cn(C)c3ccc(S(=O)(=O)N4CCCC4)cc3c2=O)CC1,-0.22% (inactive)
7,CCCCOC(=O)Nc1sc2nc(C)cc(C)c2c1-n1cccc1,0.21% (inactive)
8,CCOC(=O)c1c(NC(=O)CCl)sc(C(=O)N(CC)CC)c1C,-3.42% (inactive)
9,COc1ccc(CCn2c(=N)c(C(=O)NCc3ccco3)cc3c(=O)n4cccc(C)c4nc32)cc1,10.3% (active)
10,CCOC(=O)c1sc(NC(=O)CCN2CCOCC2)c(C(=O)OCC)c1C,-6.14% (inactive)
11,O=C(O)c1cc(S(=O)(=O)N(Cc2ccccc2)c2cccc(C(F)(F)F)c2)ccc1Cl,-1% (inactive)
12,O=C(CC1CCCCC1)NCc1ccc(F)cc1,-3.62% (inactive)
13,COc1ccc(NC(=O)CNc2cc(S(=O)(=O)N3CCOCC3)ccc2N2CCOCC2)c(OC)c1,-0.63% (inactive)
14,O=C(c1ccc(F)cc1)c1cn(Cc2ccc(F)cc2)c2cc3c(cc2c1=O)OCCO3,-0.71% (inactive)
15,CCCOc1ccc(NC(=O)CC2C(=O)N(C)C(=S)N2Cc2ccc3c(c2)OCO3)cc1 (stereo unspecified),0% (inactive)
16,CCOC(=O)N1CCN(C(=O)c2ccc3c(=O)n(CCc4ccc(OC)c(OC)c4)c(=O)[nH]c3c2)CC1,2.68% (inactive)
17,Cn1cc(CN2CCC(C(O)CCc3ccccc3)CC2)c(-c2ccccc2F)n1 (stereo unspecified),11.8% (active)
18,CCn1c(=O)cc(SCC(=O)NCc2ccc3c(c2)OCO3)c2ccccc21,0.19% (inactive)
19,Cc1cc(C)c2c(-n3cccc3)c(NC(=O)OCc3ccccc3)sc2n1,-5.05% (inactive)
20,Cc1cc(C(=O)NNC(=S)Nc2ccccc2C)cs1,0% (inactive)
21,COc1ccccc1OCc1ccc(C(=O)NC(C)c2ccccc2)o1 (stereo unspecified),0.18% (inactive)

row,Structure (SMILES),proliferation
1,COc1cccc(CNC(=O)C2CCCN(c3ncnc4c3nc3n4CCCCC3)C2)c1 (stereo unspecified),7.08% (active)
2,CC(C)OCCCNC(=S)N1CCC(C(=O)c2ccc3c(c2)OCCO3)CC1,-1.17% (inactive)
3,COc1cccc(CNC(=O)CCC2CCCN(C(=O)c3ccc(F)c(Cl)c3)C2)c1 (stereo unspecified),-1.84% (inactive)
4,COc1ccc(NS(=O)(=O)c2ccc(N3CCOCC3)c(NC(=O)c3ccccc3Br)c2)cc1,5.36% (inactive)
5,O=C(CN1CCN(c2ccc(Cl)cc2)CC1)NCc1cccs1,0.22% (inactive)
6,CC(=O)CC(CC(=O)NC1CCCCC1)c1ccccc1 (stereo unspecified),0.52% (inactive)
7,CCCn1c(C)cc(/C=C(\C#N)C(=O)OCC(=O)Nc2cc(OC)c(OC)c(OC)c2)c1C,-0.86% (inactive)
8,Cc1ccc(O)c(NC(=O)c2cc(-c3ccco3)on2)c1,-1.09% (inactive)
9,Cc1cc(Cl)ccc1NNC(=O)c1snnc1C,-4.18% (inactive)
10,O=[N+]([O-])c1ccc2c(c1)C(N1CCOCC1)/C(=C/C1(O)CCCCC1)O2 (stereo unspecified),-1.4% (inactive)
11,FC(F)(F)c1cccc(NC(=S)Nc2cccc(Cl)c2)c1,-6.83% (inactive)
12,CC1=NN(C(=O)CCCc2ccccc2)C(O)(C(F)(F)F)C1 (stereo unspecified),-1.71% (inactive)
13,CCOC(=O)C1=C(C)OC(N)=C(C#N)C1c1cncc(-c2ccc(F)cc2)c1 (stereo unspecified),-3.32% (inactive)
14,N#Cc1cccc(CN2CCC(=O)N([C@H](CO)c3ccccc3)CC2)c1,14.7% (active)
15,CC1(C)SC2c3ccccc3C(=O)N2[C@@H]1C(=O)NCc1ccco1 (stereo partly specified),0.14% (inactive)
16,CC(C)(C)N(CC#CCC(O)(c1ccccc1)C1CCCC1)CCO (stereo unspecified),2.2% (inactive)
17,COc1ccccc1N=Cc1c(O)c2ccccc2oc1=O,6.71% (active)
18,CCOC(=O)c1c(N=CN(C)C)c(C#N)c2n1CCCC2,5.05% (inactive)
19,COC(=O)Nc1sc2nc(C)cc(C)c2c1-n1cccc1,8.22% (active)
